In PubChem BioAssay (EPA / NIEHS):
“And” between values parts separate entries of the source, which are not always exact repeats. Equal values may be shown once. Where a structure was tested more than once in an assay, its records may differ in their call. The source made the active and inactive calls. How the source made its calls: active means hit-call score of the fitted dose curve at least 0.9, where 1 is the maximum; inactive means score below 0.9.

read-out: CD40, CD40 (gene 958); experiment: BSK_LPS_CD40: BioMAP Diversity Plus: LPS Assay for CD40 Biomarker Activity (AID 2283076); conditions: primary human HUVEC with PBMC; actives raise or lower the signal
Procedure: BSK_LPS is a cell-based, multiplexed-readout assay that uses umbilical vein endothelium and peripheral blood mononuclear cells, a human vascular primary cell co-culture, with measurements taken at 24 hours after chemical dosing in a 96-well plate.BSK_LPS_CD40 is an assay component measured in the BSK_LPS assay. It measures CD40 antibody related to regulation of gene expression using ELISA technology.Data from the assay component BSK_LPS_CD40 was analyzed into 1 assay endpoint. This assay endpoint, BSK_LPS_CD40, was analyzed with bidirectional fitting relative to DMSO as the negative control and baseline of activity. Using a type of binding reporter, gain or loss-of-signal activity can be used to understand changes in the signaling as they relate to the gene CD40. Furthermore, this assay endpoint can be referred to as a primary readout, because this assay has produced multiple assay endpoints where this one serves a signaling function. To generalize the intended target to other relatable targets, this assay endpoint is annotated to the cytokine intended target family, where the subfamily is inflammatory factor.
The levels of cell surface (or secreted, indicated by the prefix "s") biomarker endpoints were measured by ELISA. Overt cytotoxicity to cells in confluent adherent cultures (all systems other than the BT system) was assessed by measuring total protein levels using sulforhodamine B (SRB) staining in parallel cultures at the time of biomarker measurements, indicated as SRB endpoints. For proliferation assays for adherent cell types, individual cell types are cultured at sub-confluence and relative cell numbers quantified by SRB staining at time points optimized for each system (48 h: 3C and CASM3C systems; 72 h: BT and HDF3CGF systems; 96 h: SAg system). SRB was performed by staining cells with 0.1% SRB after fixation with 10% TCA and reading wells at 560 nm.Viability and proliferation of PBMC (T cells) was quantified by Alamar Blue reduction for the SAg and BT systems. For PBMC viability (referred to as PBMC Cytotoxicity within the assay endpoint names), cells were plated (75,000/well in a 96-well plate) and then chemical samples added for 1 h before addition of activators, SEB and TSST-1 (20 ng/mL final concentration each). Cells were incubated for 90 h. Then, Alamar Blue (20 uL/well) (Invitrogen, Cat DAL1100) was added for 6 h, and the plates were read with a fluorescence microplate reader at 546/580 nm (excitation/emission). For PBMC proliferation, cells were plated and activated as above but incubated for only 16 h prior to addition of Alamar Blue. Plates were read after 6 h.

Compound	outcome	AC50
COC(=O)c1ccccc1C(=O)OC	inactive	–
CCc1nn(C)c(C(=O)NCc2ccc(C(C)(C)C)cc2)c1Cl	–	24.3 µM (active)
CCCCOC(=O)c1ccccc1C(=O)OCCCC	inactive	–
COP(=S)(OC)Oc1nc(Cl)c(Cl)cc1Cl	inactive	–
CCCCNC(=O)n1c(NC(=O)OC)nc2ccccc21	inactive	–
CCCN(CCC)c1c([N+](=O)[O-])cc(S(N)(=O)=O)cc1[N+](=O)[O-]	–	33.6 µM (active) [middle of 4 runs]
CON(C)C(=O)Nc1ccc(Cl)c(Cl)c1	inactive	–
Cc1ccc(-c2c(Cl)nc(C#N)n2S(=O)(=O)N(C)C)cc1	–	14.9 µM (active)
Fc1ccc(Oc2ccnc3cc(Cl)cc(Cl)c23)cc1	–	22.8 µM (active)
COC(=O)C(C)Oc1ccc(Oc2ccc(Cl)cc2Cl)cc1 (stereo not given)	inactive	29.2 µM (active) and 34.7 µM (active)
CO/C=C(/C(=O)OC)c1ccccc1Oc1cc(Oc2ccccc2C#N)ncn1	inactive	19.9 µM (active) and 10 µM (active) and 12.9 µM (active)
CCOP(=S)(OCC)SCn1c(=O)oc2cc(Cl)ccc21	–	16.6 µM (active)
C#CCOS(=O)OC1CCCCC1Oc1ccc(C(C)(C)C)cc1 (stereo not given)	–	6.59 µM (active)
N#CC(CCc1ccc(Cl)cc1)(Cn1cncn1)c1ccccc1 (stereo not given)	inactive	–
CC(Oc1ccc(Cl)cc1Cl)C(=O)O (stereo not given)	inactive	–
N#Cc1cc(Br)c(O)c(Br)c1	–	9.86 µM (active)
COC(=O)C=C(C)OP(=O)(OC)OC	inactive	–
CC(C)Oc1cc(-n2nc(C(C)(C)C)oc2=O)c(Cl)cc1Cl	–	14.8 µM (active)
CS/C(C)=N/OC(=O)N(C)SN(C)C(=O)O/N=C(\C)SC	–	15.8 µM (active)

Compound	outcome	AC50
CCOC(=O)C(Cl)Cc1cc(-n2nc(C)n(C(F)F)c2=O)c(F)cc1Cl (stereo not given)	inactive	–
O=C(O)c1nc(Cl)ccc1Cl	inactive	–
COP(N)(=O)SC (stereo not given)	inactive	–
CC(C)C1(C)N=C(c2nc3ccccc3cc2C(=O)O)NC1=O (stereo not given)	inactive	–
COc1nc(C)nc(NC(=O)NS(=O)(=O)c2ccccc2Cl)n1	inactive	–
O=C(Nc1ccccc1)Nc1ccnc(Cl)c1	inactive	–
CCCC1COC(Cn2cncn2)(c2ccc(Cl)cc2Cl)O1 (stereo not given)	–	20 µM (active)
CCNc1nc(Cl)nc(NCC)n1	inactive	–
N#Cc1nn(-c2c(Cl)cc(C(F)(F)F)cc2Cl)c(N)c1S(=O)C(F)(F)F (stereo not given)	–	14.9 µM (active)
OC(c1ccc(Cl)cc1)(c1cncnc1)c1ccccc1Cl (stereo not given)	–	15.8 µM (active)
CCNc1nc(Cl)nc(NC(C)C)n1	inactive	–
CNC(=S)S	–	15.7 µM (active)
COC(=O)N(OC)c1ccccc1COc1ccn(-c2ccc(Cl)cc2)n1	–	20 µM (active)
C=CC1(C)OC(=O)N(c2cc(Cl)cc(Cl)c2)C1=O (stereo not given)	inactive	–
Oc1ccccc1-c1ccccc1	inactive	–
C=CCC1=C(C)[C@@H](OC(=O)[C@@H]2[C@@H](C=C(C)C)C2(C)C)CC1=O	–	29.2 µM (active)
CN(C)C(=S)SSC(=S)N(C)C	–	24.7 µM (active)
Cc1cc(Cl)ccc1OCC(=O)O	inactive	–
COc1ccc(C(c2ccc(OC)cc2)C(Cl)(Cl)Cl)cc1	–	23.3 µM (active)
